Results filed as inconclusive are left out. A call without a number means that no potency is given here. Active and inactive are the calls of the source. The call rests on the fitted dose curve; in most records, active means well fitted curve in the direction sought with a large enough effect; inconclusive means small, poorly fitted or top-dose-only effect, or another doubt; inactive means no such curve, though single readings can be large; an effect the other way counts as inactive or inconclusive.
Assays:
[1] = S16 Schwann cell viability assay (CellTiter-Glo assay) (AID 624031); further: nearly all actives have a fitted effect of over 70% in size
Summary of the method: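 Following overnight culture in 10% FBS DMEM, parental S16 rat Schwann cells are dosed for 24 h at 37 °C. Viability is read as CellTiter-Glo luminescence and expressed as % activity relative to DMSO (0%) and no-cell wells.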

[2] = S16 Schwann cell PMP22 intronic element firefly luciferase assay (AID 624032); further: nearly all actives have a fitted effect of over 30% in size
Summary of the method: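 Rat S16 Schwann cells stably carrying firefly luciferase driven by a PMP22 intronic element, in 10% FBS, treated 24 h at 37 C. ONE-Glo luminescence normalized to PTC124 control and DMSO (0%); curves classed by r2, magnitude and activity.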

[3] = test system: AS120; assay: qHTS profiling for inhibitors of Plasmodium falciparum proliferation (AID 504749); further: nearly all actives have a fitted effect of over 60% in size; conditions: P. falciparum in erythrocytes, SYBR Green DNA, 72 h; series mostly up to 28.7 µM
Summary of the method: (§1)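 Each compound contacts P. falciparum-infected red blood cells for 72 h at 37 C; lysis buffer (Tris, EDTA, saponin, Triton X, SYBR Green I) is added and fluorescence measured next morning; values normalized to controls.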

[4] = test system: CP194; assay: as above; conditions: P. falciparum in erythrocytes, SYBR Green DNA, 72 h; series mostly up to 28.7 µM
Summary of the method: as §1

[5] = test system: CP297; assay: as above; conditions: P. falciparum in erythrocytes, SYBR Green DNA, 72 h; series mostly up to 28.7 µM
Summary of the method: as §1

[6] = test system: Dd2; assay: as above; conditions: P. falciparum in erythrocytes, SYBR Green DNA, 72 h; series mostly up to 28.7 µM
Summary of the method: as §1

[7] = test system: ICS; assay: as above; conditions: P. falciparum in erythrocytes, SYBR Green DNA, 72 h; series mostly up to 28.7 µM
Summary of the method: as §1

[8] = test system: PC15; assay: as above; conditions: P. falciparum in erythrocytes, SYBR Green DNA, 72 h; series mostly up to 28.7 µM
Summary of the method: as §1

[9] = test system: SC27B; assay: as above; conditions: P. falciparum in erythrocytes, SYBR Green DNA, 72 h; series mostly up to 28.7 µM
Summary of the method: as §1

[10] = test system: CP247; assay: as above; conditions: P. falciparum in erythrocytes, SYBR Green DNA, 72 h; series mostly up to 28.7 µM
Summary of the method: as §1

[11] = test system: DIV14; assay: as above; conditions: P. falciparum in erythrocytes, SYBR Green DNA, 72 h; series mostly up to 28.7 µM
Summary of the method: as §1

[12] = test system: AA1029; assay: as above; conditions: P. falciparum in erythrocytes, SYBR Green DNA, 72 h; series mostly up to 28.7 µM
Summary of the method: as §1

[13] = test system: ATS95; assay: as above; conditions: P. falciparum in erythrocytes, SYBR Green DNA, 72 h; series mostly up to 28.7 µM
Summary of the method: as §1

[14] = test system: CP266; assay: as above; conditions: P. falciparum in erythrocytes, SYBR Green DNA, 72 h; series mostly up to 28.7 µM
Summary of the method: as §1

[15] = test system: DFO2036; assay: as above; conditions: P. falciparum in erythrocytes, SYBR Green DNA, 72 h; series mostly up to 28.7 µM
Summary of the method: as §1

[16] = test system: GB4; assay: as above; conditions: P. falciparum in erythrocytes, SYBR Green DNA, 72 h; series mostly up to 28.7 µM
Summary of the method: as §1

[17] = test system: P93_24; assay: as above; conditions: P. falciparum in erythrocytes, SYBR Green DNA, 72 h; series mostly up to 28.7 µM
Summary of the method: as §1

[18] = test system: P94_40; assay: as above; conditions: P. falciparum in erythrocytes, SYBR Green DNA, 72 h; series mostly up to 28.7 µM
Summary of the method: as §1

[19] = test system: PAD; assay: as above; conditions: P. falciparum in erythrocytes, SYBR Green DNA, 72 h; series mostly up to 28.7 µM
Summary of the method: as §1

[20] = test system: TAB165; assay: as above; conditions: P. falciparum in erythrocytes, SYBR Green DNA, 72 h; series mostly up to 28.7 µM
Summary of the method: as §1
Potency means the concentration at half of the fitted maximal effect.

CN(C)C1C(=O)C(C(N)=O)C(=O)C2(O)C(=O)C3C(=O)c4c(O)cccc4C(C)(O)C3C(O)C12 (stereo not given)
Potency [1]: inactive
Potency [2]: inactive
Potency [3]: inactive
Potency [4]: inactive
Potency [5]: inactive
Potency [6]: 3.55 µM (active)
Potency [7]: 2.82 µM (active)
Potency [8]: inactive
Potency [9]: inactive

C#CC1(O)C=CC2C3CCC4=CC(=O)CCC4C3CCC21CC (stereo not given)
Potency [1]: inactive
Potency [2]: 6.42 µM (active)
Potency [3]: inactive
Potency [10]: 6.31 µM (active)
Potency [11]: 6.75 µM (active)
Potency [6]: inactive
Potency [8]: 11.2 µM (active)

CC1CC[C@@]2(NC1)OC1CC3C4CC[C@@H]5CC(O)CC[C@@]5(C)C4CC[C@]3(C)C1C2C (stereo not given in full)
Potency [1]: inactive
Potency [2]: inactive
Potency [12]: inactive
Potency [13]: inactive
Potency [4]: inactive
Potency [14]: inactive
Potency [5]: inactive
Potency [15]: inactive
Potency [7]: 10 µM (active)
Potency [8]: inactive

CC(C)=CC1C(C(=O)OCc2coc(Cc3ccccc3)c2)C1(C)C (stereo not given)
Potency [1]: inactive
Potency [2]: inactive
Potency [12]: inactive
Potency [13]: inactive
Potency [4]: inactive
Potency [10]: inactive
Potency [14]: inactive
Potency [5]: inactive
Potency [15]: inactive
Potency [11]: inactive
Potency [6]: inactive
Potency [16]: inactive
Potency [17]: inactive
Potency [18]: inactive
Potency [19]: inactive
Potency [8]: inactive

CN(C)[C@@H](Cc1ccccc1)c1ccccc1
Potency [1]: inactive
Potency [2]: inactive
Potency [3]: inactive
Potency [13]: inactive
Potency [4]: inactive
Potency [10]: 10 µM (active)
Potency [14]: inactive
Potency [15]: inactive
Potency [6]: 10 µM (active)
Potency [7]: inactive
Potency [18]: inactive
Potency [19]: inactive
Potency [8]: inactive
Potency [9]: inactive
Potency [20]: inactive

C=C1CC2C(CC[C@]3(C)C(=O)CCC23)[C@]2(C)C=CC(=O)C=C12 (stereo not given in full)
Potency [1]: inactive
Potency [2]: 11.4 µM (active)
Potency [12]: inactive
Potency [3]: inactive
Potency [13]: inactive
Potency [4]: inactive
Potency [10]: inactive
Potency [14]: inactive
Potency [5]: inactive
Potency [15]: inactive
Potency [11]: inactive
Potency [6]: inactive
Potency [16]: inactive
Potency [7]: inactive
Potency [17]: inactive
Potency [18]: inactive
Potency [19]: inactive
Potency [8]: inactive
Potency [9]: inactive
Potency [20]: inactive

NC(Cc1ccc(Oc2cc(I)c(O)c(I)c2)c(I)c1)C(=O)O (stereo not given)
Potency [1]: inactive
Potency [2]: inactive
Potency [12]: inactive
Potency [3]: inactive
Potency [13]: inactive
Potency [4]: inactive
Potency [14]: inactive
Potency [5]: inactive
Potency [11]: inactive
Potency [6]: inactive
Potency [16]: inactive
Potency [7]: inactive
Potency [17]: inactive
Potency [19]: inactive
Potency [8]: inactive
Potency [9]: inactive
Potency [20]: inactive

COC(=O)C1C(OC(=O)c2ccccc2)CC2CCC1N2C (stereo not given)
Potency [1]: inactive
Potency [2]: inactive
Potency [12]: inactive
Potency [3]: inactive
Potency [13]: inactive
Potency [4]: inactive
Potency [10]: inactive
Potency [14]: inactive
Potency [5]: inactive
Potency [15]: inactive
Potency [11]: inactive
Potency [6]: inactive
Potency [16]: inactive
Potency [7]: inactive
Potency [17]: inactive
Potency [18]: inactive
Potency [19]: inactive
Potency [8]: inactive
Potency [9]: inactive
Potency [20]: inactive

O=C1CC2OCC=C3CN4CCC56c7ccccc7N1C5[C@H]2[C@H]3C[C@H]46 (stereo not given in full) (tested in a mixture with another compound)
Potency [1]: inactive
Potency [2]: inactive
Potency [13]: inactive
Potency [10]: inactive
Potency [14]: inactive
Potency [5]: inactive
Potency [15]: inactive
Potency [17]: inactive
Potency [18]: inactive
Potency [8]: inactive
Potency [9]: inactive
Potency [20]: inactive

O=C1CC2OCC=C3CN4CC[C@]56c7ccccc7N1C5C2[C@H]3C[C@H]46 (stereo not given in full)
Potency [1]: inactive
Potency [2]: inactive
Potency [12]: 10 µM (active)
Potency [10]: inactive
Potency [6]: 11.2 µM (active)
Potency [7]: inactive
Potency [8]: inactive

CCC(=O)OC1(c2ccccc2)CCN(C)CC1C (stereo not given)
Potency [1]: inactive
Potency [2]: inactive
Potency [14]: inactive
Potency [5]: 12 µM (active)
Potency [11]: inactive
Potency [6]: 5.62 µM (active)
Potency [16]: 7.57 µM (active)
Potency [7]: inactive
Potency [19]: inactive
Potency [8]: inactive

CC(CO)NC(=O)C1C=C2c3cccc4[nH]cc(c34)CC2N(C)C1 (stereo not given)
Potency [1]: inactive
Potency [2]: inactive
Potency [12]: inactive
Potency [3]: inactive
Potency [13]: inactive
Potency [4]: inactive
Potency [10]: inactive
Potency [14]: inactive
Potency [5]: inactive
Potency [15]: inactive
Potency [6]: inactive
Potency [16]: inactive
Potency [7]: inactive
Potency [17]: inactive
Potency [18]: inactive
Potency [19]: inactive
Potency [8]: inactive
Potency [9]: inactive
Potency [20]: inactive

CCN(CC)C(=O)N[C@@H]1C=C2c3cccc4[nH]cc(c34)C[C@H]2N(C)C1
Potency [2]: inactive
Potency [3]: 12.6 µM (active)
Potency [14]: inactive
Potency [15]: inactive
Potency [11]: 13.5 µM (active)
Potency [6]: 14.1 µM (active)
Potency [16]: 8.49 µM (active)
Potency [7]: 8.91 µM (active)
Potency [17]: 7.94 µM (active)
Potency [18]: 8.91 µM (active)
Potency [20]: 12.6 µM (active)

C[C@@H](N)[C@@H](O)c1ccc(O)c(O)c1
Potency [1]: 28.7 µM (active)
Potency [12]: inactive
Potency [3]: inactive
Potency [13]: inactive
Potency [4]: inactive
Potency [10]: inactive
Potency [14]: inactive
Potency [5]: inactive
Potency [15]: inactive
Potency [11]: inactive
Potency [6]: inactive
Potency [16]: inactive
Potency [7]: inactive
Potency [17]: inactive
Potency [18]: inactive
Potency [19]: inactive
Potency [8]: inactive
Potency [9]: inactive
Potency [20]: inactive

CC(=O)O[C@H]1C[C@H](O[C@H]2[C@@H](O)CC(O[C@H]3[C@@H](O)C[C@H](O[C@H]4CC[C@@]5(C)[C@H](CC[C@@H]6[C@@H]5CC[C@]5(C)[C@@H](C7=CC(=O)OC7)CC[C@]65O)C4)O[C@@H]3C)O[C@@H]2C)O[C@H](C)[C@H]1O[C@@H]1O[C@H](CO)[C@@H](O)[C@H](O)[C@H]1O (stereo not given in full)
Potency [1]: inactive
Potency [12]: inactive
Potency [3]: inactive
Potency [13]: inactive
Potency [4]: inactive
Potency [10]: inactive
Potency [14]: inactive
Potency [5]: inactive
Potency [15]: inactive
Potency [6]: inactive
Potency [16]: inactive
Potency [7]: inactive
Potency [17]: inactive
Potency [18]: inactive
Potency [19]: inactive
Potency [9]: inactive
Potency [20]: inactive

CNC1=CN(O)C(c2ccccc2)=c2cc(Cl)ccc2=N1
Potency [2]: inactive
